Test results taken from PubChem BioAssay (NCI).
Compounds without any hit were thinned out: in the full panel of roughly 83,000, 20% have a hit.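 Cell lines were cultured in 96-well plates, exposed to a single compound concentration, and assessed for percent growth 48 hours later.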 A number with no mark means an inactive call. The source made the active and inactive calls. How the source made its calls: active means growth percent below 10; inactive means the rest.

Tests used:
Experiment in all cases: NCI-60 one-dose screen, 48 h (100 = growth as untreated, 0 = no growth, -100 = all killed)
Details in all cases: 10 µM unless noted
HT29 colon = system: HT29 colon
SNB-75 CNS = system: SNB-75 CNS
U251 CNS = system: U251 CNS
PC-3 prostate = system: PC-3 prostate
LOX IMVI melanoma = system: LOX IMVI melanoma
SK-MEL-28 melanoma = system: SK-MEL-28 melanoma
SK-MEL-2 melanoma = system: SK-MEL-2 melanoma
EKVX NSCLC = system: EKVX NSCLC
UO-31 renal = system: UO-31 renal
TK-10 renal = system: TK-10 renal
ACHN renal = system: ACHN renal
CAKI-1 renal = system: CAKI-1 renal
A498 renal = system: A498 renal
CCRF-CEM leukemia = system: CCRF-CEM leukemia
MOLT-4 leukemia = system: MOLT-4 leukemia
UACC-62 melanoma = system: UACC-62 melanoma
SN12C renal = system: SN12C renal
SR leukemia = system: SR leukemia
SK-MEL-5 melanoma = system: SK-MEL-5 melanoma
SNB-19 CNS = system: SNB-19 CNS

Row | SMILES | growth (HT29 colon) | growth (SNB-75 CNS) | growth (U251 CNS) | growth (PC-3 prostate) | growth (LOX IMVI melanoma) | growth (SK-MEL-28 melanoma) | growth (SK-MEL-2 melanoma) | growth (EKVX NSCLC) | growth (UO-31 renal) | growth (TK-10 renal) | growth (ACHN renal) | growth (CAKI-1 renal) | growth (A498 renal) | growth (CCRF-CEM leukemia) | growth (MOLT-4 leukemia) | growth (UACC-62 melanoma) | growth (SN12C renal) | growth (SR leukemia) | growth (SK-MEL-5 melanoma) | growth (SNB-19 CNS) [%]
1 | CCC(C)(C)C(=O)O[C@H]1C[C@@H](C)C=C2C=C[C@H](C)[C@H](CC[C@@H]3C[C@@H](O)CC(=O)O3)[C@H]21 | 76.9% | 13.7% | 4.81% (active) | 33.9% | -16.2% (active) | 62.3% | 26.3% | 51.7% | 52.1% | 83.1% | 14.7% | -33.5% (active) | -38.8% (active) | 62.5% | 72.8% | – | – | – | – | –
2 | COc1ncc(-c2ccc3nccc(C#CCN4CCN(S(C)(=O)=O)CC4)c3c2)cc1NS(=O)(=O)c1ccc(F)cc1F | 10.3% | -11.4% (active) | 6.79% (active) | 0.156% (active) | -11.4% (active) | 3.79% (active) | 0.951% (active) | 9.26% (active) | 5.46% (active) | 12% | 13.2% | 4.01% (active) | -52.9% (active) | -7.81% (active) | -21% (active) | -54.9% (active) | 2.52% (active) | 1.58% (active) | – | –
3 | COc1ccc2c(c1)C(=O)c1c-2c(OCCCN(C)C)nc2cc(Br)ccc12 | -19.7% (active) | 79.2% | -75.7% (active) | 63.8% | 20.7% | -48.6% (active) | – | 61.8% | -34.7% (active) | 76.7% | 3.65% (active) | 69.6% | 76.3% | -27.6% (active) | 21.1% | 86.4% | 62.2% | -21.3% (active) | 87.4% | –
4 | O=C(/C=C/c1ccccc1Cl)c1ccc(O)cc1 | 14.5% | 46.7% | 31.4% | – | 36.2% | 96.1% | – | 84.8% | 43.6% | 78.6% | 78.9% | – | 91.9% | 30.6% | 55.1% | 73.4% | 67.3% | 27.9% | 58.1% | –
5 | Clc1ccc2c(Nc3ccc4oc(NCCN5CCCC5)nc4c3)ccnc2c1 | 38.1% | 79.8% | 70.1% | – | 29.5% | 89.6% | 105% | 104% | 66.2% | 103% | 98.2% | 94.1% | 90.6% | 70.2% | 66.6% | 94.2% | 83.7% | 1.43% (active) | 99.1% | –
6 | CC1=CC(=O)C(C(C)=Nc2ccccc2Cl)C(=O)O1 (configuration not stated) | 101% | 83.6% | 103% | – | 83.6% | 105% | – | 103% | 95.8% | 126% | – | – | 85.7% | 89.2% | 101% | 98% | 105% | 118% | 120% | –
7 | CCCCCCCCCCCCCCCCCC1=NC(C)(C)CN1CCO | -44.7% (active) | – | -57.9% (active) | -52.4% (active) | -67% (active) | -78% (active) | -66.2% (active) | 15.3% | -62.9% (active) | -33.8% (active) | -49.2% (active) | -41% (active) | 117% | – | -55.7% (active) | -77.1% (active) | -29.6% (active) | -42.7% (active) | -65.3% (active) | 38.2
8 | CCCCCCCC1(C)NC(=O)NC1=O (configuration not stated) | 114% | 84.5% | 99.5% | – | 103% | 87.7% | – | 105% | 93.8% | 132% | – | 105% | 103% | 94.2% | 106% | 106% | 109% | 96.9% | 106% | –
9 | CCC1=C(c2ccc(OC)cc2)C(C)(C)Oc2c1ccc(O)c2CN1CCCC1 | 50.4% | 41.3% | -25.4% (active) | – | -59.7% (active) | -75.6% (active) | -58.5% (active) | 88.8% | 31.3% | 57.3% | 57.5% | 44.5% | 58.4% | 21.2% | 14.3% | 10.5% | 51.8% | -4.25% (active) | -97.6% (active) | –
